Inconclusive results are not listed. Some compounds were tested as several samples or in several runs, with calls that do not always agree. Calls of active or inactive are those of the source. Rule for the calls, unless noted: active = hit-call score of the fitted dose curve at least 0.9, where 1 is the maximum; inconclusive = response in the unintended direction; inactive = score below 0.9.
How the values were obtained:
[1] = target: Nuclear receptor subfamily 1 group I member 2 (Homo sapiens) (UniProt O75469); assay: NVS_NR_hPXR: NovaScreen (NVS) Nuclear Receptor Binding Assay for human Pregnane X Receptor (PXR) (AID 2283365);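 note: a drop in FRET signal versus DMSO baseline means the compound binds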
How it was run: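 Binding was measured by time-resolved fluorescence resonance energy transfer after a 2 h exposure of extracted human PXR protein without cells. Compounds were first tested at 25 uM in duplicate, with concentration series for actives; DMSO defined baseline.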

[2] = target: Agonist Androgen Response Element (ARE), AR (gene 367) (UniProt P10275); assay: OT_AR_ARELUC_AG_1440: Odyssey Thera (OT) 24-hour CHO-K1 Luciferase Assay for Agonist Androgen Response Element (ARE) (AID 2283379)
How it was run: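 Seed CHO-K1 cells; dose compounds for 24 h; add D-luciferin plus ATP in PBS; read luminescence. Signal increase relative to vehicle defines agonist activity, with at least 3 replicate wells per sample.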

[3] = target: Estrogen receptor beta (Homo sapiens) (UniProt Q92731); assay: OT_ER_ERbERb_1440: Odyssey Thera (OT) 24-hour HEK293T Protein-Complementation Assay for Estrogen Receptor-beta/-beta Homodimer (AID 2283380);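 note: fluorescence gain from ER beta LBD homodimer complementation read by laser scanning cytometry; scored as signal increase over DMSO baseline for both agonists and antagonists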
How it was run: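 HEK293T cells stably expressing human ER-beta LBD (aa 310-547) PCA homodimer pair, dosed 24 h; formaldehyde-fixed, Draq5-stained. Readout: increase in nuclear (agonist) or nuclear plus cytoplasmic (antagonist) fluorescence intensity versus DMSO, gain-of-signal fitting.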

[4] = target: Estrogen receptor (Homo sapiens) (UniProt P03372); assay: OT_ERa_GFPERaERE_0480: Odyssey Thera (OT) 8-hour HeLa Transcription Induction Assay for Estrogen Receptor (AID 2283381; active = hit-call score of the fitted dose curve at least 0.9, where 1 is the maximum; inactive = score below 0.9)
How it was run: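 HeLa cells expressing GFP reporter under estrogen response element, imaged 8 h after dosing. GFP induction quantified by high-content fluorescence microscopy image analysis; gain of signal fitted versus DMSO.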

[5] = target: Estrogen receptor (Homo sapiens) (UniProt P03372); assay: OT_ERa_GFPERaERE_0120: Odyssey Thera (OT) 2-hour HeLa Transcription Induction Assay for Estrogen Receptor (AID 2283382)
How it was run: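 HeLa cells were dosed for 2 h, then GFP reporter induction was quantified by fluorescence microscopy with high-content image analysis. Gain of signal fitted against DMSO baseline.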

[6] = target: Retinoic acid receptor RXR-alpha (Homo sapiens) (UniProt P19793); assay: OT_NURR1_NURR1RXRa_1440: Odyssey Thera (OT) 24-hour HEK293T Protein Complementation Assay for Nurr1/retinoid X receptor (RXR) (AID 2283386)
How it was run: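 HEK293T protein-fragment complementation of Nurr1 and RXRα fused to reporter fragments; compounds 24 h. Fluorescence gain from reconstituted reporter fitted versus DMSO.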

[7] = target: Peroxisome proliferator-activated receptor gamma (Homo sapiens) (UniProt P37231); assay: OT_PPARg_PPARgSRC1_0480: Odyssey Thera (OT) 8-hour Protein-Complementation Assay for Peroxisome Proliferator-activated Receptor Gamma / SRC-1 Co-activator (AID 2283387);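 note: nuclear to cytoplasmic split Venus YFP fluorescence ratio reporting PPARg SRC-1 interaction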
How it was run: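 Split-YFP (IFP1/IFP2) PPARg/SRC-1 reporter, HEK293T, 37 °C, 5% CO2; 8 h compound; formaldehyde fix + Draq5; high-content imaging, N/C ratio, ≥350 cells/image, positive direction vs DMSO.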

[8] = target: Peroxisome proliferator-activated receptor gamma (Homo sapiens) (UniProt P37231); assay: OT_PPARg_PPARgSRC1_1440: Odyssey Thera (OT) 24-hour Protein-Complementation Assay for Peroxisome Proliferator-activated Receptor Gamma/ SRC-1 Co-activator (AID 2283388);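 note: nuclear to cytoplasmic ratio of reconstituted Venus YFP fluorescence in fixed imaged cells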
How it was run: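 Transient HEK293T, YFP fragments 1-158/159-239 (mutant IFP1/IFP2) fused to PPARg/SRC-1; 24 h dosing; fix 4% formaldehyde, Draq5; Opera imaging 488/635 nm; N/C ratio, gain vs DMSO.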

[9] = target: guinea pig Sigma Receptor, Non-selective Binding, SIGMAR1 (gene 100135589) (UniProt Q60492); assay: NVS_OR_gSIGMA_NonSelective: NovaScreen (NVS) Nuclear Receptor Binding Assay for guinea pig Sigma Receptor, Non-selective Binding (AID 2283367)
How it was run: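 Guinea pig brain membranes, cell-free radioligand binding; read 1 h after dosing by filter-based scintillation counting. Loss of signal vs DMSO baseline taken as displacement. Primary screen single concentration 25 uM in duplicate; actives retested in concentration series.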

[10] = target: Peroxisome proliferator-activated receptor gamma (Homo sapiens) (UniProt P37231); assay: NVS_NR_hPPARg: NovaScreen (NVS) Nuclear Receptor Binding Assay for human Peroxisome Proliferator-activated Receptor gamma (PPARg) (AID 2283370)
How it was run: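 Fluorescence polarization measures competitive binding to extracted PPARg in a cell-free format. Reading is taken at 2 h; activity is signal loss relative to DMSO. Screening at 25 uM in duplicate preceded confirmatory dose series.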

[11] = target: Bile acid receptor (Homo sapiens) (UniProt Q96RI1); assay: OT_FXR_FXRSRC1_0480: Odyssey Thera (OT) 8-hour HEK293T Protein-Complementation Assay for Farnesoid X receptor/SRC-1 Co-activator (AID 2283383)
How it was run: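 HEK293T protein-fragment complementation assay: FXR and SRC-1 coactivator are fused to reporter fragments, and their interaction restores a fluorescent reporter. Readout was taken 8 h after dosing, with gain of signal fit relative to DMSO.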

[12] = target: Retinoic acid receptor RXR-alpha (Homo sapiens) (UniProt P19793); assay: OT_NURR1_NURR1RXRa_0480: Odyssey Thera (OT) 8-hour HEK293T Protein Complementation Assay for Nurr1/retinoid X receptor (RXR) (AID 2283385)
How it was run: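 HEK293T cells expressing Nurr1 and RXRα fused to reporter fragments (protein-fragment complementation); fluorescence measured 8 h after dosing. Gain of signal fitted relative to DMSO.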

[13] = CEETOX_H295R_11DCORT: CeeTox H295R High-throughput Steroidogenesis Assay for 11-Deoxycortisol (11DCORT) (AID 2283432; active = hit-call score of the fitted dose curve at least 0.9, where 1 is the maximum; inactive = score below 0.9;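 note: human adrenal H295R cells prestimulated with 10 µM forskolin for 48 h; 11-deoxycortisol secreted into the medium measured by LC-MS/MS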); settings: actives raise or lower the signal
How it was run: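 Steroidogenesis in human H295R cells: 48 h chemical exposure after forskolin priming, 11-deoxycortisol measured by LC-MS/MS.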

[14] = target: rat Androgen Receptor (AR), Ar (gene 24208) (UniProt P15207); assay: NVS_NR_rAR: NovaScreen (NVS) Nuclear Receptor Binding Assay for rat Androgen Receptor (AR) (AID 2283366)
How it was run: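 Cell-free radioligand binding on extracts of prostate from testosterone-pretreated rats, read by filter-based scintillation counting 18 h after dosing. Loss of bound signal fitted positively versus DMSO; primary screen in duplicate at 25 uM, actives followed up in concentration series.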

[15] = target: Bile acid receptor (Homo sapiens) (UniProt Q96RI1); assay: OT_FXR_FXRSRC1_1440: Odyssey Thera (OT) 24-hour HEK293T Protein-Complementation Assay for Farnesoid X receptor/SRC-1 Co-activator (AID 2283384)
How it was run: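 HEK293T cells, 24 h after chemical dosing. FXR–SRC-1 coactivator interaction read as fluorescence from protein-fragment complementation of a split reporter. Gain of signal fitted against DMSO baseline.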

[16] = tested on: guinea pig Dopamine Transporter (DAT), gene 100714898; assay: NVS_TR_gDAT: NovaScreen (NVS) Transporter Assay for guinea pig Dopamine Transporter (DAT) (AID 2283369);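 note: active compounds lower bound radioligand signal relative to DMSO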
How it was run: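 Test chemicals were incubated 2 h with guinea pig striatal membranes and a radioligand; bound label was separated by filtration and counted. Screening ran at 25 uM, followed by concentration-response testing to a 50 uM maximum.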

[17] = target: human Dopamine Transporter (DAT), SLC6A3 (gene 6531) (UniProt Q01959); assay: NVS_TR_hDAT: NovaScreen (NVS) Transporter Assay for human Dopamine Transporter (DAT) (AID 2283374);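 note: activity means loss of bound radioligand signal relative to DMSO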
How it was run: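 Cell-free radioligand binding to extracted human DAT protein, read 1 h after dosing by filter-based scintillation counting. Loss of specific binding scored against DMSO baseline; primary screen in duplicate at 25 uM, actives then run in concentration series.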

Estrogen receptor beta (Homo sapiens), sequence (Q92731 whole entry, looked up, the tested form may be a part): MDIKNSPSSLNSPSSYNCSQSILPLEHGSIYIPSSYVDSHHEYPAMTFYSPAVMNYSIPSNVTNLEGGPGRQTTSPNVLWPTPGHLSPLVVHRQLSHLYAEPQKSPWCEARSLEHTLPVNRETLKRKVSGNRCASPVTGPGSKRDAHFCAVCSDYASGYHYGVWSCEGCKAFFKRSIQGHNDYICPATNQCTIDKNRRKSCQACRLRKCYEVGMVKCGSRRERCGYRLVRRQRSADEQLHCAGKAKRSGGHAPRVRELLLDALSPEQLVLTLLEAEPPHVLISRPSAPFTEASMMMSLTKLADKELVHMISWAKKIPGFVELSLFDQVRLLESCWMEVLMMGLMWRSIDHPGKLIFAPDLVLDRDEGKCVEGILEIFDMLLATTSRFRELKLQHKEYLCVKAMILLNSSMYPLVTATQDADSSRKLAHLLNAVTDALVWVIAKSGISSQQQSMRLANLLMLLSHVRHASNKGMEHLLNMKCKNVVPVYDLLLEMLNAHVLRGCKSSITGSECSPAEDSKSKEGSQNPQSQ
Peroxisome proliferator-activated receptor gamma (Homo sapiens), sequence (P37231 whole entry, looked up, the tested form may be a part): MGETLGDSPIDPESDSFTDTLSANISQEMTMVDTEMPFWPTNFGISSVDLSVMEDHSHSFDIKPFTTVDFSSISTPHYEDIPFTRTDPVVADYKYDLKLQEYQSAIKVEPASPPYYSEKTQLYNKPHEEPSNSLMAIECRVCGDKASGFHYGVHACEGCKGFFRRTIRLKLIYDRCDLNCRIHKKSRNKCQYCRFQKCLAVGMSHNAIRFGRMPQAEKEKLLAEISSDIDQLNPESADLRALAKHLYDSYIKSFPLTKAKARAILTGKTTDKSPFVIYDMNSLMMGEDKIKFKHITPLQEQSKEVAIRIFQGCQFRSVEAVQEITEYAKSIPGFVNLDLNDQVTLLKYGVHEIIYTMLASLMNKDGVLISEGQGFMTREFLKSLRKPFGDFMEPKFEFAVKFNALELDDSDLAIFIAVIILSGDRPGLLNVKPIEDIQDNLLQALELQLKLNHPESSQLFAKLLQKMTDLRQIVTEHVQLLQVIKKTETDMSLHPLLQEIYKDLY
Bile acid receptor (Homo sapiens), sequence (Q96RI1 whole entry, looked up, the tested form may be a part): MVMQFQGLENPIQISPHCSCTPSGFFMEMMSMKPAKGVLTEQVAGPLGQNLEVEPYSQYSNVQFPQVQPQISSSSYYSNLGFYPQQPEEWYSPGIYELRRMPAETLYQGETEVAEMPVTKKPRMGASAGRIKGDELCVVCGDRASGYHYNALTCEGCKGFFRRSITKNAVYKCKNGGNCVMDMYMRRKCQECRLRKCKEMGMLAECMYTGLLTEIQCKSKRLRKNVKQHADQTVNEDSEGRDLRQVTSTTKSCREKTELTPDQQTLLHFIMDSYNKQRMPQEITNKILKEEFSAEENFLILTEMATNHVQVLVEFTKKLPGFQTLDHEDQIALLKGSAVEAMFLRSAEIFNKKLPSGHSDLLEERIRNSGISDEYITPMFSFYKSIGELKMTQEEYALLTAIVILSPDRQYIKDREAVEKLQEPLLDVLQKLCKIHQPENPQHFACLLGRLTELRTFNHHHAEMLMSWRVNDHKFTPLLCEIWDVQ
Agonist Androgen Response Element (ARE), AR (gene 367), sequence (P10275 whole entry, looked up): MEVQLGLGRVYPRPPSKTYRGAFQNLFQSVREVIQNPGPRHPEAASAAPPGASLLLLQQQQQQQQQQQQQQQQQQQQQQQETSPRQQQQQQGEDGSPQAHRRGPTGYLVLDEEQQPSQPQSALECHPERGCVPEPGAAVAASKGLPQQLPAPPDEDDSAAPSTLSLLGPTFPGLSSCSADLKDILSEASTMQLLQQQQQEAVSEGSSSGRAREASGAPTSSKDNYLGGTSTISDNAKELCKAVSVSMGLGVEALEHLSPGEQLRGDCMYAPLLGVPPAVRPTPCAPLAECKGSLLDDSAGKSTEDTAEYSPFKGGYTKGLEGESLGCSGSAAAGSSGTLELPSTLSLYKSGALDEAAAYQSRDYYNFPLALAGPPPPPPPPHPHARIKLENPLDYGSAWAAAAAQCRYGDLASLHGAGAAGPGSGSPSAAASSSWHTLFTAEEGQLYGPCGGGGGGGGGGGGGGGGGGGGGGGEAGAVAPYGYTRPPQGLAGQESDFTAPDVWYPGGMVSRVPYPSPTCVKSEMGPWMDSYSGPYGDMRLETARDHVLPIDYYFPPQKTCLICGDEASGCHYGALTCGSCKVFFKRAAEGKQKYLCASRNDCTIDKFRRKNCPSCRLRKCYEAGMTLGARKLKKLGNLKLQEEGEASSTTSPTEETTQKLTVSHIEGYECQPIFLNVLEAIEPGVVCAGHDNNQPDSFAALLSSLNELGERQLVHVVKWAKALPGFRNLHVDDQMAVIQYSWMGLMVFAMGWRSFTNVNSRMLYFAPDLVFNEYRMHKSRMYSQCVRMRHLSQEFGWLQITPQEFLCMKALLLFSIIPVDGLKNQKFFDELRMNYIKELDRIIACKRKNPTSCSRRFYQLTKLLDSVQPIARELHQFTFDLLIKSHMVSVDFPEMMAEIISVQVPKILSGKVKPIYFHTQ
Retinoic acid receptor RXR-alpha (Homo sapiens), sequence (P19793 whole entry, looked up, the tested form may be a part): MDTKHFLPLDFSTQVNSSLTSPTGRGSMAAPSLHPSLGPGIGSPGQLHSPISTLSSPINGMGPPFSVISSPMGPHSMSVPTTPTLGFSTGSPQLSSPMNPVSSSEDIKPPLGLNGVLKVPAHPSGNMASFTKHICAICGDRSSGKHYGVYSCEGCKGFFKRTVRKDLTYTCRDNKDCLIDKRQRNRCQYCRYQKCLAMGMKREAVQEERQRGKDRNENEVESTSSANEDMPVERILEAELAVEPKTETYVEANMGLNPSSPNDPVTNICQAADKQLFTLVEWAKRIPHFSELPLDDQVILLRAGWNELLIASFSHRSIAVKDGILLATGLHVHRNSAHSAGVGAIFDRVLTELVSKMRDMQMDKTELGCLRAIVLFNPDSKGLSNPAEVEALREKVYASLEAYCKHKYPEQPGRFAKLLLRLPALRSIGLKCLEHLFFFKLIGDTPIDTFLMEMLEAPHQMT
Nuclear receptor subfamily 1 group I member 2 (Homo sapiens), sequence (O75469 whole entry, looked up): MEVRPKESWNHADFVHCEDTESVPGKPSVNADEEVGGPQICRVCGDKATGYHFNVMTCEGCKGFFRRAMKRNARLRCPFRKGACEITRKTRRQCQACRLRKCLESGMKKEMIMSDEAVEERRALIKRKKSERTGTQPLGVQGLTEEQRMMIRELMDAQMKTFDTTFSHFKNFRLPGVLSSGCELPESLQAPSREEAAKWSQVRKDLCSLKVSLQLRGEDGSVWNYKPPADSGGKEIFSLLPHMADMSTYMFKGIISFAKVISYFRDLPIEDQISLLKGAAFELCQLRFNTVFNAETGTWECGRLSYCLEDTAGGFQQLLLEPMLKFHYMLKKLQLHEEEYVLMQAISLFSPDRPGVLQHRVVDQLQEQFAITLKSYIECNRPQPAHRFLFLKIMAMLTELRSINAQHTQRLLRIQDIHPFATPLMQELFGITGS
guinea pig Sigma Receptor, Non-selective Binding, SIGMAR1 (gene 100135589), sequence (Q60492 whole entry, looked up): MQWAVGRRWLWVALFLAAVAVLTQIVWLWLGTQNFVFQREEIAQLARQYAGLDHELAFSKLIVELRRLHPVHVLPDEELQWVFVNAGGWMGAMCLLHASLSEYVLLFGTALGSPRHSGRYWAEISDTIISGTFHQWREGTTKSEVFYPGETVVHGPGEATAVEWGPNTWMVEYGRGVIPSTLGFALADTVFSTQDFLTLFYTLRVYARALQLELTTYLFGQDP
Estrogen receptor (Homo sapiens), sequence (P03372 whole entry, looked up): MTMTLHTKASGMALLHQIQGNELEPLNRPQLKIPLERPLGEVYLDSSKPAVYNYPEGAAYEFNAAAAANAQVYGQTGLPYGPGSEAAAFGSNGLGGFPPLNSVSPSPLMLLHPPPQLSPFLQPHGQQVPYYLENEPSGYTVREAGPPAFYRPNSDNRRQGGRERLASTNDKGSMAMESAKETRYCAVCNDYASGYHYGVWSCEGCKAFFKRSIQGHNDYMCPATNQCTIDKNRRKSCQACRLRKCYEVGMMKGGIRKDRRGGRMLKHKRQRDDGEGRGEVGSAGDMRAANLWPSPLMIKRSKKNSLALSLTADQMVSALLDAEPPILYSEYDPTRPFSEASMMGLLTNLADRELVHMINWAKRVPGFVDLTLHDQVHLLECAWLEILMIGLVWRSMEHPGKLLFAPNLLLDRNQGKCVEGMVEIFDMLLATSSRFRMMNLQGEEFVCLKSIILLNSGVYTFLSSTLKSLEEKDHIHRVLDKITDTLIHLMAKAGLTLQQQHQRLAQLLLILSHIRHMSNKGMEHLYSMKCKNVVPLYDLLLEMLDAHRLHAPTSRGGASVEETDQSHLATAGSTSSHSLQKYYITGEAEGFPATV
human Dopamine Transporter (DAT), SLC6A3 (gene 6531), sequence (Q01959 whole entry, looked up): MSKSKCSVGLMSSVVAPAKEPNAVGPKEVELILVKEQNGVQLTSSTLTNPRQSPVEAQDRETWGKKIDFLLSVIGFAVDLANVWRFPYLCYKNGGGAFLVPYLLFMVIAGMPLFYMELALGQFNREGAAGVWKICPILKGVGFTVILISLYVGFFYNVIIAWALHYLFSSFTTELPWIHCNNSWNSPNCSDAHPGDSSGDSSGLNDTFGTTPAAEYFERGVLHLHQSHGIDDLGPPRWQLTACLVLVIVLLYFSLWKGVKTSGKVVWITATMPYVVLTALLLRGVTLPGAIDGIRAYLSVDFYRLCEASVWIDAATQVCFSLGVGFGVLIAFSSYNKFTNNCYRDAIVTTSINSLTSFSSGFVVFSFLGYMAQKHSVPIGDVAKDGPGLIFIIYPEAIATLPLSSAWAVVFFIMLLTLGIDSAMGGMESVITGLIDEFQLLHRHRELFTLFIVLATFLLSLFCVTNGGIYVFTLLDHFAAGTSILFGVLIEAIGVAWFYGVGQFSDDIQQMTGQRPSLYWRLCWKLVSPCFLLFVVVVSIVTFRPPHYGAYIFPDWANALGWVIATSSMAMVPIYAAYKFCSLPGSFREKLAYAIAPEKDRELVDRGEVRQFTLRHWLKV

With `CC(C)CCCCCCc1ccc(OCCOCCO)cc1` the outcome [1] was “inactive”, the AC50 [2] was 3.19 µM (active) and the AC50 [3] was 25 µM (active). The outcome [4] was “inactive”, the outcome [5] was “inactive” and the outcome [6] was “inactive”. For the same compound, the outcome [7] was “inactive” and the outcome [8] was “inactive”.

With `CCOCCOCCOCC` the AC50 [9] was 4.87 µM (active).

In the case of `C=C1CC[C@H](O)C/C1=C/C=C1\CCC[C@]2(C)[C@@H]([C@H](C)/C=C/[C@H](C)C(C)C)CC[C@@H]12`, the AC50 [1] is reported as 12 µM (active), the outcome [10] is reported as “inactive” and the outcome [3] is reported as “inactive”. For the same compound, the AC50 [11] was 36.8 µM (active), the outcome [12] was “inactive” and the outcome [6] was “inactive”. The outcome [7] was “inactive”, the outcome [8] was “inactive” and the AC50 [13] was 19.8 µM (active).

With `O=P(O)(O)O` the outcome [1] was “inactive”, the outcome [3] was “inactive” and the outcome [12] was “inactive”. For the same compound, the outcome [6] was “inactive”, the outcome [7] was “inactive” and the outcome [8] was “inactive”.

With `Oc1c(Cl)cc(Cl)c(Cl)c1Cc1c(O)c(Cl)cc(Cl)c1Cl` the AC50 [14] was 2.06 µM (active).

In the case of `c1ccc2[nH]cnc2c1`, the outcome [9] is reported as “inactive”.

For `CCCCCCCCCCCCCCN(CCO)CCO`, the outcome [1] was “inactive”, the outcome [7] was “inactive” and the outcome [8] was “inactive”.

With `CCCCC(CC)COC(C)=O` (stereo not drawn) the outcome [1] was “inactive”, the outcome [3] was “inactive” and the outcome [12] was “inactive”. The outcome [6] was “inactive”, the outcome [7] was “inactive” and the outcome [8] was “inactive”.

In the case of `CCOC(=O)c1ccc(N)cc1`, the AC50 [10] is reported as 41.6 µM (active), the outcome [3] is reported as “inactive” and the outcome [11] is reported as “inactive”. The AC50 [15] was 20.2 µM (active), the outcome [12] was “inactive” and the AC50 [6] was 31.8 µM (active). The outcome [7] was “inactive” and the outcome [8] was “inactive”.

For `ClC(c1ccccc1)(c1ccccc1)c1ccccc1`, the outcome [16] was “inactive” and the outcome [17] was “inactive”.

With `CCc1cc(Cc2cc(CC)cc(C(C)(C)C)c2O)c(O)c(C(C)(C)C)c1` the outcome [10] was “inactive”, the outcome [2] was “inactive” and the outcome [3] was “inactive”. For the same compound, the outcome [7] was “inactive” and the outcome [8] was “inactive”.

In the case of `CCCCCCCCc1ccc(S(=O)(=O)O)cc1`, the AC50 [10] is reported as 4.22 µM (active), the outcome [10] is reported as “inactive” and the outcome [3] is reported as “inactive”. The outcome [11] was “inactive”, the outcome [15] was “inactive” and the outcome [7] was “inactive”. The outcome [8] was “inactive”.

For `C=CC(C)(O)CCC=C(C)C` (stereo not drawn), the outcome [10] was “inactive”, the outcome [3] was “inactive” and the outcome [11] was “inactive”. For the same compound, the outcome [15] was “inactive”, the outcome [12] was “inactive” and the outcome [7] was “inactive”. For the same compound, the outcome [8] was “inactive”.

In the case of `C[C@H]1O[C@@H](O[C@H]2[C@@H](O)C[C@H](O[C@H]3[C@@H](O)C[C@H](O[C@H]4CC[C@@]5(C)[C@H](CC[C@@H]6[C@@H]5C[C@@H](O)[C@]5(C)[C@@H](C7=CC(=O)OC7)CC[C@]65O)C4)O[C@@H]3C)O[C@@H]2C)C[C@H](O)[C@@H]1O`, the outcome [10] is reported as “inactive”, the outcome [2] is reported as “inactive” and the outcome [3] is reported as “inactive”. The outcome [7] was “inactive” and the outcome [8] was “inactive”.

In the case of `O=CCc1ccccc1`, the outcome [10] is reported as “inactive”, the AC50 [11] is reported as 30.1 µM (active) and the AC50 [12] is reported as 19.1 µM (active). For the same compound, the outcome [6] was “inactive”, the outcome [7] was “inactive” and the outcome [8] was “inactive”.

With `O=C1OC[C@H](Cc2cccc(O)c2)[C@H]1Cc1cccc(O)c1` the AC50 [16] was 0.771 µM (active), the AC50 [17] was 0.0517 µM (active) and the outcome [12] was “inactive”. The outcome [7] was “inactive” and the outcome [8] was “inactive”.

With `Nc1ccccc1[N+](=O)[O-]` the outcome [10] was “inactive”, the outcome [3] was “inactive” and the outcome [11] was “inactive”. The outcome [15] was “inactive”, the outcome [12] was “inactive” and the outcome [6] was “inactive”. For the same compound, the outcome [7] was “inactive” and the outcome [8] was “inactive”.
